Experimental data as given in PubChem BioAssay (NCI).
About 79,000 compounds went through this panel and 15% of them were active in at least one assay; those are over-represented in the sample as a whole. Activity calls are given as the source filed them. No stated cut-off is given here; in the data, active means growth inhibition above about 70%; inactive means the rest.

Experiments:
[1] = NCI Yeast Anticancer Drug Screen. Data for the mec2-1 strain (AID 157); details: S. cerevisiae mec2-1 strain, active compounds read high
Procedure, shortened: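 Compounds were applied to mec2-1 yeast cells. Their growth was then compared with that of vehicle-treated cultures to give growth inhibition.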

[2] = NCI Yeast Anticancer Drug Screen. Data for the rad14 strain (AID 159);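 further: 0% = growth of vehicle-treated control cultures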; details: S. cerevisiae rad14 strain growth inhibition, active compounds read high
Procedure, shortened: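 Screen for anticancer potential: a yeast strain altered in DNA damage repair is grown with compound, and reduced growth is quantified against vehicle controls.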

[3] = NCI Yeast Anticancer Drug Screen. Data for the sgs1 mgt1 strain (AID 161);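 further: 0% = growth of cultures given vehicle only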; details: S. cerevisiae sgs1 mgt1 strain, active compounds read high
Procedure, shortened: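 Compounds are added to genetically altered yeast, and growth is compared with cultures given vehicle alone to give percent inhibition.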

[4] = NCI Yeast Anticancer Drug Screen. Data for the CLN2oe strain (AID 163);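 further: 0% = growth of vehicle-only control cultures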; details: S. cerevisiae CLN2oe strain, active compounds read high
Procedure, shortened: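 Cells of an engineered yeast line with disturbed cell-cycle regulation are treated with compound. Inhibition of growth is then calculated relative to the vehicle-treated reference.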

[5] = NCI Yeast Anticancer Drug Screen. Data for the cln2 rad14 strain (AID 165);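 further: 0% = growth equal to vehicle treated cultures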; details: S. cerevisiae cln2 rad14 strain, active compounds read high
Procedure, shortened: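 Strain: cln2 rad14 yeast, altered in cell cycle control and DNA damage repair. Read-out: growth inhibition vs vehicle.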

[6] = NCI Yeast Anticancer Drug Screen. Data for the bub3 strain (AID 167); details: S. cerevisiae bub3 mutant strain, active compounds read high
Procedure, shortened: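 Screening used yeast with an engineered genetic alteration affecting cell cycle control. Compound-exposed cultures were compared with vehicle cultures, and reduced growth was taken as inhibition.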

[7] = NCI Yeast Anticancer Drug Screen. Data for the wt2 strain (AID 169);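 further: 0% = growth of vehicle-treated yeast cultures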; details: S. cerevisiae wt2 strain growth inhibition, active compounds read high
Procedure, shortened: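 Growth of compound-treated yeast is measured and expressed as inhibition relative to vehicle-only controls.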

[8] = NCI Yeast Anticancer Drug Screen. Data for the mlh1 strain (AID 171);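 further: 0% = growth of vehicle-treated control cultures of the same strain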; details: S. cerevisiae mlh1 strain growth inhibition, active compounds read high
Procedure, shortened: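 Test agents were incubated with yeast bearing a defined DNA damage repair or cell cycle control alteration; values are growth inhibition normalised to vehicle-treated cultures.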

[9] = NCI Yeast Anticancer Drug Screen. Data for the sgs1 strain (AID 173);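 further: 0% = growth of vehicle-only control cultures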; details: S. cerevisiae sgs1 mutant, active compounds read high
Procedure, shortened: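 Strain with an altered DNA repair or cell cycle pathway exposed to compound. Growth then measured. Value = inhibition versus vehicle control.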

[10] = NCI Yeast Anticancer Drug Screen. Data for the mlh1 rad18 strain (AID 175); details: S. cerevisiae mlh1 rad18 strain growth inhibition, active compounds read high
Procedure, shortened: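 A repair-deficient yeast strain is exposed to test compound, and growth is scored relative to vehicle-treated controls.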

[11] = NCI Yeast Anticancer Drug Screen. Data for the rad18 strain (AID 177); details: S. cerevisiae rad18 mutant growth inhibition, active compounds read high
Procedure, shortened: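 DNA-repair-defective yeast; compound treatment; growth inhibition scored against vehicle.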

[12] = NCI Yeast Anticancer Drug Screen. Data for the rad52 strain (AID 147);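 further: 0% = growth of vehicle-treated control cultures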; details: S. cerevisiae rad52 mutant growth inhibition, active compounds read high
Procedure, shortened: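 Growth of repair-deficient yeast cells was compared between compound-treated and vehicle-treated cultures to give percent inhibition.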

[13] = NCI Yeast Anticancer Drug Screen. Data for the wt1 strain (AID 149);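 further: 0% = growth of vehicle-treated wt1 cultures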; details: S. cerevisiae wt1 strain (SPY 50644) growth inhibition, active compounds read high
Procedure, shortened: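 Using yeast strain wt1, compound-induced growth inhibition was determined against vehicle-treated cultures.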

[14] = NCI Yeast Anticancer Drug Screen. Data for the rad50EPP+ strain (AID 151);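 further: 0% = growth of vehicle-treated control cultures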; details: S. cerevisiae rad50 mutant strain, active compounds read high
Procedure, shortened: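 Measured: growth inhibition of rad50EPP+ yeast. Reference: vehicle-treated controls. Screen uses strains with defined genetic alterations in DNA damage repair or cell cycle control.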

[15] = NCI Yeast Anticancer Drug Screen. Data for the mgt1 strain (AID 153); details: S. cerevisiae mgt1 mutant growth inhibition, active compounds read high
Procedure, shortened: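 Compounds were applied to mgt1 mutant yeast, and growth was then compared against vehicle-treated control cultures to give percent inhibition.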

[16] = NCI Yeast Anticancer Drug Screen. Data for the rad50 strain (AID 155);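 further: 0% = growth of vehicle-only cultures of the same strain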; details: S. cerevisiae rad50 strain growth inhibition, active compounds read high
Procedure, shortened: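 Relative growth inhibition (compound vs vehicle) was measured in yeast with a defined repair-gene alteration.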

[17] = at 5.0 µM (retest, dose inferred, filed as 0.5)
[18] = at 50.0 µM (retest, dose inferred, filed as 5.0)

Measured: growth inhibition

CCC1(OC(=O)CN)C(=O)OCc2c1cc1n(c2=O)Cc2cc3ccccc3nc2-1 (stereo unspecified)
inactive: [2]; at 1.2 µM 4% | [2]; at 3.7 µM 23% | [3]; [17] 62% | [4]; at 1.2 µM 37% | [4]; at 3.7 µM 37% | [4]; at 11.0 µM 62% | [5]; [17] 49% | [6]; at 1.2 µM 9% | [6]; at 3.7 µM 13% | [6]; [17] 8% | [6]; at 11.0 µM 44% | [7]; at 1.2 µM 0% | [7]; at 3.7 µM 4% | [7]; at 11.0 µM 67% | [8]; at 1.2 µM 3% | [8]; at 3.7 µM 15% | [9]; at 1.2 µM 8% | [9]; at 3.7 µM 38% | [10]; [17] 42% | [10]; [18] -13% | [11]; at 1.2 µM 31% | [11]; at 3.7 µM 33% | [11]; at 11.0 µM 58%
active: [1]; [17] 84% | [1]; at 11.0 µM 96% | [1]; at 33.0 µM 97% | [1]; [18] 95% | [1]; at 50.0 µM 99% | [1]; at 100.0 µM 98% | [2]; at 11.0 µM 76% | [2]; at 33.0 µM 93% | [2]; at 100.0 µM 96% | [3]; [18] 96% | [3]; at 50.0 µM 94% | [4]; at 33.0 µM 80% | [4]; at 100.0 µM 88% | [5]; [18] 92% | [5]; at 50.0 µM 89.2% | [6]; at 33.0 µM 79% | [6]; [18] 94% | [6]; at 50.0 µM 96.9% | [6]; at 100.0 µM 92% | [7]; at 33.0 µM 90% | [7]; at 100.0 µM 95% | [8]; at 11.0 µM 70% | [8]; at 33.0 µM 93% | [8]; at 100.0 µM 96% | [9]; at 11.0 µM 85% | [9]; at 33.0 µM 94% | [9]; at 100.0 µM 95% | [10]; at 50.0 µM 97.3% | [11]; at 33.0 µM 80% | [11]; at 100.0 µM 89%

CC1CC(Br)C(=O)O1 (stereo unspecified)
active: [12]; at 33.0 µM 89% | [12]; at 100.0 µM 92% | [13]; at 100.0 µM 88% | [14]; at 33.0 µM 88% | [14]; at 100.0 µM 89% | [15]; at 100.0 µM 86% | [16]; at 33.0 µM 74% | [16]; [18] 95% | [16]; at 50.0 µM 86.7% | [16]; at 100.0 µM 89% | [1]; at 33.0 µM 95% | [1]; [18] 98% | [1]; at 50.0 µM 92.2% | [1]; at 100.0 µM 95% | [2]; at 100.0 µM 85% | [3]; [18] 77% | [3]; at 50.0 µM 87.8% | [4]; at 33.0 µM 95% | [4]; at 100.0 µM 96% | [5]; [18] 86% | [5]; at 50.0 µM 84.8% | [6]; at 11.0 µM 74% | [6]; at 33.0 µM 96% | [6]; [18] 98% | [6]; at 50.0 µM 88.5% | [6]; at 100.0 µM 97% | [7]; at 100.0 µM 86% | [8]; at 33.0 µM 79% | [8]; at 100.0 µM 90% | [9]; at 100.0 µM 88% | [10]; [18] 97% | [10]; at 50.0 µM 83.8% | [11]; at 100.0 µM 88%
inactive: [12]; at 1.2 µM -27% | [12]; at 3.7 µM -35% | [12]; at 11.0 µM -18% | [13]; at 1.2 µM -48% | [13]; at 3.7 µM -49% | [13]; at 11.0 µM -22% | [13]; at 33.0 µM 67% | [14]; at 1.2 µM 12% | [14]; at 3.7 µM 11% | [14]; at 11.0 µM 34% | [15]; at 1.2 µM -52% | [15]; at 3.7 µM -49% | [15]; at 11.0 µM -24% | [15]; at 33.0 µM 69% | [16]; at 1.2 µM -67% | [16]; at 3.7 µM -55% | [16]; [17] -14% | [16]; at 11.0 µM -34% | [1]; at 1.2 µM -30% | [1]; at 3.7 µM -18% | [1]; [17] 1% | [1]; at 11.0 µM 31% | [2]; at 1.2 µM -49% | [2]; at 3.7 µM -42% | [2]; at 11.0 µM -30% | [2]; at 33.0 µM 58% | [3]; [17] 9% | [4]; at 1.2 µM -44% | [4]; at 3.7 µM -44% | [4]; at 11.0 µM -13% | [5]; [17] 39% | [6]; at 1.2 µM 8% | [6]; at 3.7 µM 22% | [6]; [17] 44% | [7]; at 1.2 µM -52% | [7]; at 3.7 µM -40% | [7]; at 11.0 µM -25% | [7]; at 33.0 µM 30% | [8]; at 1.2 µM -54% | [8]; at 3.7 µM -51% | [8]; at 11.0 µM -18% | [9]; at 1.2 µM -41% | [9]; at 3.7 µM -40% | [9]; at 11.0 µM -31% | [9]; at 33.0 µM 68% | [10]; [17] -9% | [11]; at 1.2 µM -57% | [11]; at 3.7 µM -50% | [11]; at 11.0 µM -28% | [11]; at 33.0 µM 69%
